Here are results for 14 compounds from PubChem BioAssay (NCI).

Assay in all cases: NCI-60 one-dose screen, 48 h (100 = growth as untreated, 0 = no growth, -100 = all killed)
What all share (conditions): 10 µM unless noted

For assay [1], the system named is T-47D breast.
For assay [2], the system named is BT-549 breast.
Assay [3] concerns MDA-MB-435 melanoma.
In assay [4] the test system is SW-620 colon.
The subject of assay [5] is MCF7 breast.
Assay [6] concerns HCT-116 colon.
Assay [7] concerns HCC-2998 colon.
Assay [8] relates to KM12 colon.

Each structure is given as a SMILES string. The panel holds about 83,000 compounds, 20% with a hit somewhere; the sample as a whole holds those more often.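 Cell lines were cultured in 96-well plates, exposed to a single compound concentration, and assessed for percent growth 48 hours later.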 A number with no mark means an inactive call. Active and inactive are the calls of the source. Rule for the calls: active = growth percent below 10; inactive = the rest.

`COc1ccc(Br)c2ccccc12`: the growth in assay [1] was 97.9%; in assay [2], 123%; in assay [3], 105%; in assay [4], 106%; in assay [5], 100%; in assay [6], 108%. In addition, the values for the growth in assay [7] and in assay [8] were 104% and 109%, respectively.

In the case of `C=CCn1c(SCC(=O)Nc2ccc(C(=O)/C=C/c3ccccc3)cc2)nnc1-c1ccc(OC)c(OC)c1`, the growth in assay [1] is 50.6%; in assay [2], 59.5%; in assay [3] it was 69.3%; in assay [4], 100%; in assay [5], 16.5%; in assay [6], -91.7% (active). Also, the values for the growth in assay [7] and in assay [8] were 85.3% and 57.3%, respectively.

`COc1cc(NC(C)CCCN)c2ncccc2c1Oc1ccc(Cl)cc1` (configuration not stated): the growth is 76.8% in assay [1]; 86.2% in assay [2]; 90.7% in assay [3]; 73.5% in assay [4]; 71.3% in assay [5]; 58.3% in assay [6]. The growth in assay [7] was 49.8%; in assay [8], 69.2%.

`O=C(OCc1ccc2c(Cl)cc(Cl)c(O)c2n1)c1cc2ccccc2[nH]1`: the growth in assay [1] is -57.2% (active); in assay [2], -76.3% (active); in assay [3] it was -89.4% (active); in assay [4] it was -66.2% (active); in assay [5], -35.7% (active); in assay [6], -73.3% (active). Further, the growth in assay [7] was -73.1% (active); in assay [8], -63.9% (active).

With `CCOc1cccc(/C=N/NC(=O)Cc2ccc(Nc3ccnc(C(F)(F)F)c3)cc2)c1O`, the growth was 15.7% in assay [1]; 40.7% in assay [2]; 40.3% in assay [3]; 21.5% in assay [4]; 5.26% (active) in assay [5]; 20.9% in assay [6]. Moreover, the growth in assay [7] is 37.4%; in assay [8], 30.1%.

Consider `Cc1ccc(-c2nc3ccccc3c(=O)n2/N=C/c2cccc3ccccc23)cc1`, for which the growth in assay [1] is 42.6%; in assay [2] it was 80.1%; in assay [3], 69.2%; in assay [4] it was 93.9%; in assay [5], 62.9%; in assay [6], 71.5%. The growth was 80.5% in assay [7] and 69.1% in assay [8].

Regarding `Cc1[nH]nc2ccc3nc(-c4ccc5[nH]ncc5c4)c4c(c3c12)CCCC4`, the growth in assay [1] is 24.1%; in assay [2], 18.5%; in assay [3], 3.38% (active); in assay [4], 6.74% (active); in assay [5], 28%; in assay [6], 6.66% (active). The growth in assay [7] was 45.2%; in assay [8] it was 12.6%.

`CCOC(=O)c1ccc(NC(=O)NC2=NCCS2)cc1`: the growth in assay [1] is 35.8%; in assay [2] it was 24.2%; in assay [3], 48.3%; in assay [4], 77.8%; in assay [5] it was 33.4%; in assay [6], 93%. Further, the growth was 45% in assay [7] and 15.5% in assay [8].

With `COc1cc(/C=C/C(=O)c2c(C)nc3ccccc3c2C)ccc1OCCCOc1cc2c(cc1OC)C(=O)N1CCC[C@H]1C=N2`, the growth in assay [1] is -38.8% (active); in assay [2], -94.2% (active); in assay [3] it was -60.8% (active); in assay [4] it was -67.6% (active); in assay [5], -51.3% (active); in assay [6], -35.8% (active). The growth was -69.3% (active) in assay [7] and -54.2% (active) in assay [8].

Turning to `COc1cc2c(cc1OC)C(=O)OC2`, the growth in assay [1] is 98.5%; in assay [2], 118%; in assay [3], 103%; in assay [4], 104%; in assay [5], 105%; in assay [6] it was 111%. For the same compound, the growth in assay [7] is 118%; in assay [8], 113%.

Consider `O=C(c1ccccc1)N(CCCCl)C(=O)N(CCCCl)C(=O)c1ccccc1`, for which the growth in assay [1] is 93.1%; in assay [2], 103%; in assay [3], 89.6%; in assay [4], 89.8%; in assay [5], 119%; in assay [6] it was 90.9%. For the same compound, the growth in assay [7] is 95.3%; in assay [8], 88.3%.

Turning to `CCOC(=O)c1sc2nc(-c3cc4ccccc4o3)cc(-c3ccc(Cl)cc3)c2c1N`, the growth is 103% in assay [1]; 148% in assay [2]; 222% in assay [3]; 96.8% in assay [4]; 110% in assay [5]; 105% in assay [6]. Besides, the growth is 109% in assay [7] and 99.7% in assay [8].

With `CC(COC(=O)c1ccccc1)N1CC2CCC(C1)O2` (configuration not stated), the growth is 103% in assay [1]; 105% in assay [2]; 98.1% in assay [3]; 97.6% in assay [4]; 102% in assay [5]; 106% in assay [6]. For the same compound, the growth was 110% in assay [7] and 109% in assay [8].

`COc1ccc2[nH]cc(C(c3ccc(Cl)cc3)N3CCCC3)c2c1` (configuration not stated): the growth in assay [1] is 74%; in assay [2] it was 65.9%; in assay [3], 105%; in assay [4], 112%; in assay [5], 89.3%; in assay [6], 96.5%. The growth is 97% in assay [7] and 101% in assay [8].
